Several values for one entry are separate records, joined by “and”; a condition that tells them apart may be missing. Identical values can stand only once. Results filed as inconclusive are left out. Entries that show only a call come without a potency. Some structures have more than one record in an assay (separate samples or runs), and their calls can disagree. Activity calls are given as the source filed them. The call rests on the fitted dose curve; in most records, active means well fitted curve in the direction sought with a large enough effect; inconclusive means small, poorly fitted or top-dose-only effect, or another doubt; inactive means no such curve, though single readings can be large; an effect the other way counts as inactive or inconclusive.
Key:
[1] = Viability qHTS for spleen associated tyrosine kinase inhibitor (SYKi) naive MV4-11 cells (AID 1963823); further: nearly all actives have a fitted effect of over 40% in size
Procedure, shortened: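 CellTiter-Glo luminescence, 10 min room-temperature incubation, gave viability. Cells: naive MV4-11 (500/well), treated 72 hr at 37 C, 5% CO2.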

[2] = Viability qHTS for spleen associated tyrosine kinase inhibitor (SYKi) drug resistant MV4-11 cells (AID 1963824); further: nearly all actives have a fitted effect of over 35% in size
Procedure, shortened: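 SYK inhibitor-resistant MV4-11 AML cells, 500 per well, added to predispensed compounds and incubated 72 hr at 37 C, 5% CO2. Viability measured by CellTiter-Glo luminescence after 10 min at room temperature.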

[3] = Quantitative highthroughput screen to assess conditional lethalithy of NOMO1 cells grown in RPMI1640 with untreated serum (RPMI+s) (AID 1963876); further: nearly all actives have a fitted effect of over 35% in size
Procedure, shortened: (§1)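 Each medium arm—HPLM with 10% dialyzed FBS, or RPMI1640 with 5 mM glucose and 10% untreated or dialyzed FBS—was screened against an 11-point, 3-fold compound titration for 48 h at 37 °C, with CellTiter-Glo luminescence as endpoint.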

[4] = Quantitative highthroughput screen to assess conditional lethalithy of NOMO1 cells grown in RPMI1640 with dialyzed fetal bovine serum (RPMI+ds) (AID 1963877); further: nearly all actives have a fitted effect of over 30% in size; on Viability: series mostly up to about 46 µM
Procedure, shortened: as §1

[5] = Quantitative highthroughput screen to assess conditional lethalithy of NOMO1 cells grown in Human Plasma-Like Medium with dialyzed fetal bovine serum (HPLM+ds) (AID 1963878); further: nearly all actives have a fitted effect of over 35% in size
Procedure, shortened: as §1

[6] = Quantitative highthroughput screen to assess conditional lethalithy of P12 Ichikawa cells grown in Human Plasma-Like Medium with dialyzed fetal bovine serum (HPLM+ds) (AID 1963879); details: Potency: viability; further: nearly all actives have a fitted effect of over 35% in size; on Viability: series mostly up to about 46 µM
Procedure, shortened: as §1

[7] = Quantitative highthroughput screen to assess conditional lethalithy of P12 Ichikawa cells grown in RPMI1640 with dialyzed fetal bovine serum (RPMI+ds) (AID 1963880); details: Potency: P12-Ichikawa viability; further: nearly all actives have a fitted effect of over 35% in size
Procedure, shortened: as §1

[8] = Quantitative highthroughput screen to assess conditional lethalithy of P12 Ichikawa cells grown in RPMI1640 with untreated serum (RPMI+s) (AID 1963881); details: Potency: viability; further: nearly all actives have a fitted effect of over 35% in size; on Viability: series mostly up to about 46 µM
Procedure, shortened: as §1

[9] = Quantitative highthroughput screen to assess conditional lethalithy of SEM cells grown in Human Plasma-Like Medium with dialyzed fetal bovine serum (HPLM+ds) (AID 1963882); further: nearly all actives have a fitted effect of over 35% in size; on Viability: series mostly up to about 46 µM
Procedure, shortened: as §1

[10] = Quantitative highthroughput screen to assess conditional lethalithy of SEM cells grown in RPMI1640 with unreated serum (RPMI+s) (AID 1963883); further: nearly all actives have a fitted effect of over 35% in size
Procedure, shortened: as §1

[11] = Quantitative highthroughput screen to assess conditional lethalithy of SEM cells grown in RPMI1640 with dialyzed fetal bovine serum (RPMI+ds) (AID 1963884); further: nearly all actives have a fitted effect of over 35% in size; on Viability: series mostly up to about 46 µM
Procedure, shortened: as §1

[12] = Cellular viability qHTS for adrenocortical cancer (ACC) cell line NCI-H295R (AID 1963990); further: nearly all actives have a fitted effect of over 60% in size
Procedure, shortened: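 CellTiter-Glo ATP luminescence, read 48 h after compound addition, measured viability of NCI-H295R adrenocortical cells grown serum-free with ITS. Final concentrations spanned up to 46 uM. Data normalized to DMSO and doxorubicin, fitted for IC50 and maximal response.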

[13] = Cellular viability qHTS for adrenocortical cancer (ACC) cell line SW-13 (AID 1963989); details: SW-13 ACC cells viability, CellTiter-Glo, 48 h; activity (max response): stronger effect = lower value; further: nearly all actives have a fitted effect of over 65% in size;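 on activity (max response): cells grown in serum-free medium with ITS supplement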
Procedure, shortened: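 Viability was read as CellTiter-Glo luminescence after 48 h compound treatment (up to 46 uM final) of SW-13 cells grown serum-free; titration curves were fit with a four-parameter logistic model to give IC50 and efficacy.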
Potency means the concentration at half of the fitted maximal effect.

SMILES | Potency [1] | Potency [2] | Potency [3] | Potency [4] | Potency [5] | Potency [6] | Potency [7] | Potency [8] | Potency [9] | Potency [10] | Potency [11] | Potency [12] | activity (max response) [13] | Potency [13]
Cn1cnc2c(F)c(Nc3ccc(Br)cc3Cl)c(C(=O)NOCCO)cc21 | 0.296 µM (active) | 668 nM (active) and 164 nM (active) and 468 nM (active) | 590 nM (active) | 296 nM (active) | 296 nM (active) | 662 nM (active) | 743 nM (active) | 662 nM (active) | 662 nM (active) | 469 nM (active) | 469 nM (active) | inactive | – | –
OCCCNc1cc(-c2ccnc(Nc3cccc(Cl)c3)n2)ccn1 | 82 nM (active) and 83.3 nM (active) | 58 nM (active) and 66.1 nM (active) | 187 nM (active) | 209 nM (active) | 235 nM (active) | 662 nM (active) | 469 nM (active) | 526 nM (active) | 166 nM (active) | 235 nM (active) | 209 nM (active) | 0.316 µM (active) | – | –
CC(C)c1cnn2c(NCc3ccccc3)cc(N[C@@H](CO)[C@H](O)CO)nc12 | 1.03 µM (active) and 332 nM (active) | 820 nM (active) and 263 nM (active) | 743 nM (active) | 743 nM (active) | 662 nM (active) | 1320 nM (active) | 1180 nM (active) | 1050 nM (active) | 743 nM (active) | 590 nM (active) | 743 nM (active) | 0.631 µM (active) | – | –
CC(C)(C)OC(=O)Nc1ccc(-c2cc(C(=O)NCCCCCCC(=O)NO)no2)cc1 | 1.48 µM (active) | 1.48 µM (active) | 8330 nM (active) | 9350 nM (active) | 8330 nM (active) | 2640 nM (active) | 1050 nM (active) | 2350 nM (active) | 3720 nM (active) | 1480 nM (active) | 1320 nM (active) | 2.82 µM (active) | – | –
CCNc1cc(NC2CCC(O)CC2)nc(Nc2ccc3c(ccn3Cc3ccccc3)c2)n1 (stereo unspecified) | 8.33 µM (active) | 14.6 µM (active) | inactive | inactive | inactive | inactive | inactive | inactive | inactive | – | – | inactive | -9.82% (inactive) | –
COc1ccc(-c2nc3ccc(C4=NNC(=O)CC4C)cc3[nH]2)cc1 (stereo unspecified) | 18.6 µM (active) | 11.8 µM (active) | inactive | inactive | inactive | inactive | inactive | inactive | – | inactive | inactive | 6.51 µM (active) and 14.1 µM (active) | – | 18.4 µM (active) and 20 µM (active)
Cc1ccc(C(=O)c2cc(O)c(O)c([N+](=O)[O-])c2)cc1 | 20.9 µM (active) | 23.5 µM (active) | inactive | inactive | inactive | inactive | inactive | inactive | inactive | inactive | inactive | 23.1 µM (active) and 31.6 µM (active) | – | –
Cc1cc(C(C)Nc2ccccc2)c2nc(N3CCOCC3)cc(=O)n2c1 (stereo unspecified) | 9.2 µM (active) and 5.9 µM (active) | 10.3 µM (active) and 9.34 µM (active) | inactive | inactive | inactive | inactive | inactive | inactive | inactive | – | – | – | -14.6% (inactive) | –
O=C(O)Cc1cccc(OCCCN(Cc2cccc(C(F)(F)F)c2Cl)CC(c2ccccc2)c2ccccc2)c1 | 20.9 µM (active) | 16.6 µM (active) | inactive | inactive | inactive | inactive | inactive | inactive | inactive | inactive | inactive | 22.4 µM (active) | – | –
Cc1cnc(C(=O)O)c[n+]1[O-] | inactive | inactive | inactive | inactive | inactive | inactive | inactive | inactive | inactive | – | inactive | inactive | -15.7% (inactive) | –
COc1ccc([C@@H]2CNC(=O)C2)cc1OC1CCCC1 | inactive | inactive | inactive | inactive | inactive | inactive | inactive | inactive | inactive | inactive | inactive | inactive | – | –
CN(CCOc1ccc(NS(C)(=O)=O)cc1)CCc1ccc(NS(C)(=O)=O)cc1 | inactive | inactive | inactive | inactive | inactive | inactive | inactive | inactive | inactive | inactive | – | inactive | 0.645% (inactive) and 1.15% (inactive) | –
CC(C(=O)O)c1cccc(C(=O)c2ccccc2)c1 (stereo unspecified) | inactive | inactive | inactive | inactive | inactive | inactive | inactive | inactive | inactive | inactive | – | inactive | 3.98% (inactive) and 6.3% (inactive) | –
OC[C@@H](O)[C@@H](O)[C@H](O)[C@@H](O)CO | inactive | inactive | inactive | inactive | inactive | inactive | inactive | inactive | – | inactive | inactive | inactive | 3.97% (inactive) | –
Cc1nc(C(=O)NCC(=O)O)c(O)c2ccc(Oc3ccccc3)cc12 | inactive | inactive | inactive | inactive | inactive | inactive | inactive | inactive | inactive | – | inactive | – | 0.299% (inactive) | –
O=C1CCc2ccc(OCCCCN3CCN(c4cccc(Cl)c4Cl)CC3)cc2N1 | 10.5 µM (active) | 9.34 µM (active) | inactive | inactive | inactive | inactive | inactive | inactive | inactive | inactive | – | inactive | – | –
CCn1c(C(=O)N(C2CC2)C2CC2)cc2c3c(ncn3C)c(Nc3cc(C)n(C)n3)nc21 | 1.03 µM (active) and 1.48 µM (active) | 2.31 µM (active) and 3.72 µM (active) | inactive | inactive | inactive | inactive | inactive | inactive | – | 20900 nM (active) | – | – | -6.84% (inactive) | –
CN(C)c1ccc(C(=O)NCCCCCCC(=O)NO)cc1 | 0.833 µM (active) | 0.742 µM (active) | 2960 nM (active) | 2350 nM (active) | 2640 nM (active) | 1480 nM (active) | 1180 nM (active) | 1480 nM (active) | 1320 nM (active) | 1320 nM (active) | 1180 nM (active) | 1.41 µM (active) | – | 4.47 µM (active)
O=C(CCCCCCNC(=O)c1cnc(N(c2ccccc2)c2ccccc2)nc1)NO | 2.95 µM (active) | 2.35 µM (active) | 18700 nM (active) | 16600 nM (active) | 14800 nM (active) | 6620 nM (active) | 5900 nM (active) | 7430 nM (active) | 7430 nM (active) | 5900 nM (active) | 7430 nM (active) | 14.1 µM (active) | – | –
C[C@H]1[C@@H](OC(=O)CCC(=O)O)O[C@@H]2O[C@@]3(C)CC[C@@H]4[C@H](C)CC[C@@H]1[C@@]24OO3 | 0.934 µM (active) | 1.16 µM (active) | 1660 nM (active) | 1320 nM (active) | 2090 nM (active) | 11800 nM (active) | 6620 nM (active) | 5260 nM (active) | 4690 nM (active) | 3720 nM (active) | 4180 nM (active) | 17.8 µM (active) | – | –
CC(C)(OCc1nn(Cc2ccccc2)c2ccccc12)C(=O)O | inactive | inactive | inactive | inactive | inactive | inactive | inactive | inactive | – | inactive | inactive | inactive | 3.54% (inactive) | –
CC1CCN(c2cc(N3CCN(C)CC3)ccc2NC(=O)c2cc(C#N)c[nH]2)CC1 | 5.25 µM (active) | 11.8 µM (active) | inactive | inactive | inactive | inactive | inactive | inactive | inactive | – | inactive | inactive | -21.1% (inactive) | –
CC[C@@H]([C@H](C)O)n1ncn(-c2ccc(N3CCN(c4ccc(OCC5CO[C@@](Cn6cncn6)(c6ccc(F)cc6F)C5)cc4)CC3)cc2)c1=O (stereo partly specified) | 5.9 µM (active) | 4.17 µM (active) | inactive | inactive | inactive | inactive | inactive | inactive | – | inactive | inactive | inactive | -5.54% (inactive) | –
Cc1c(C(=O)Nc2ccc(N3C[C@@H](C)O[C@@H](C)C3)nc2)cccc1-c1ccc(OC(F)(F)F)cc1 | inactive and 16.6 µM (active) | inactive and 7.42 µM (active) | 5260 nM (active) | 11800 nM (active) | 3320 nM (active) | 2350 nM (active) | 4180 nM (active) | 4180 nM (active) | 2960 nM (active) | 1480 nM (active) | – | 10 µM (active) | -4.43% (inactive) | –
O=C(O)c1cc(=O)[nH]c(=O)[nH]1 | inactive | inactive | inactive | inactive | inactive | inactive | inactive | inactive | – | inactive | inactive | inactive | -4.98% (inactive) | –
COc1cc(NS(=O)(=O)c2ccc(N)cc2)nc(OC)n1 | inactive | inactive | inactive | inactive | inactive | inactive | inactive | inactive | – | inactive | inactive | inactive | -1.49% (inactive) | –
CN(C)Cc1ccc(-c2nc3cccc4c3n2CCNC4=O)cc1 | 16.6 µM (active) | 18.4 µM (active) | inactive | inactive | inactive | inactive | inactive | inactive | inactive | inactive | inactive | 25.1 µM (active) | – | –
Oc1ccc(-c2nc(-c3ccc(F)cc3)c(-c3ccncc3)[nH]2)cc1 | 9.34 µM (active) | 8.33 µM (active) | 10500 nM (active) | 13200 nM (active) | 3720 nM (active) | 5260 nM (active) | 13200 nM (active) | 16600 nM (active) | 662 nM (active) | 469 nM (active) | 372 nM (active) | inactive | – | –
NCCc1ccc(O)c(O)c1 | 20.9 µM (active) | inactive and 18.6 µM (active) | 14800 nM (active) | 14800 nM (active) | 9350 nM (active) | inactive | inactive | inactive | 18700 nM (active) | – | 26400 nM (active) | inactive | – | –

Reference: PubChem BioAssay (NCATS)
